Assay outcomes: PubChem, several laboratories
Many of the other results were omitted from the sample, so hits are more common in it than they were.
ALR inh = inhibitors of human ALR sulfhydryl oxidase, primary screen, biochemical, H2O2 detection, HRP-luminol luminescence, single point; FAD-linked sulfhydryl oxidase ALR (Homo sapiens), P55789; purified ALR, DTT oxidation; inhibition, % (test concentration not listed); actives 3.8% (n = 290,000); AID 485317, 2010;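 active = mean replicate inhibition above about 79%, with every replicate also reaching it, limit read from the data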
PglD inh = C. jejuni PglD acetyltransferase inhibitors, primary screen, biochemical, DTNB colorimetric, single point | inhibition, % at 12.5 µM | purified PglD enzyme, DTNB colorimetric CoA detection | actives 0.098% (n = 360,000) | UDP-N-acetylbacillosamine N-acetyltransferase PglD (Campylobacter jejuni); in the data active = inhibition above about 16%, passing the limit was not always enough
ARNT TACC3 PPI = disruptors of ARNT/TACC3 protein interaction, primary screen, biochemical, AlphaScreen, single concentration | actives 0.66% (n = 390,000) | inhibition, % at 9.99 µM | Transforming acidic coiled-coil-containing protein 3 (Homo sapiens), Q9Y6A5 | AlphaScreen His-ARNT PAS-B/GST-TACC3 binding, luminescence; TACC3 fragment carries E629A point mutation;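 active = mean inhibition of replicates at least 50% and at least half of replicates each reaching 50%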
PDI turbidity = inhibitors of human PDI, primary screen, biochemical, turbidity, single point, plate reader. inhibition, % at 10 µM. Protein disulfide-isomerase (Homo sapiens), P07237. PDI insulin aggregation turbidity, A650, 90 min. actives 0.052% (n = 350,000);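 active = mean inhibition across replicates of 30% or more, whatever share of single replicates reach that level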
Target sequence (P07237 whole entry, looked up): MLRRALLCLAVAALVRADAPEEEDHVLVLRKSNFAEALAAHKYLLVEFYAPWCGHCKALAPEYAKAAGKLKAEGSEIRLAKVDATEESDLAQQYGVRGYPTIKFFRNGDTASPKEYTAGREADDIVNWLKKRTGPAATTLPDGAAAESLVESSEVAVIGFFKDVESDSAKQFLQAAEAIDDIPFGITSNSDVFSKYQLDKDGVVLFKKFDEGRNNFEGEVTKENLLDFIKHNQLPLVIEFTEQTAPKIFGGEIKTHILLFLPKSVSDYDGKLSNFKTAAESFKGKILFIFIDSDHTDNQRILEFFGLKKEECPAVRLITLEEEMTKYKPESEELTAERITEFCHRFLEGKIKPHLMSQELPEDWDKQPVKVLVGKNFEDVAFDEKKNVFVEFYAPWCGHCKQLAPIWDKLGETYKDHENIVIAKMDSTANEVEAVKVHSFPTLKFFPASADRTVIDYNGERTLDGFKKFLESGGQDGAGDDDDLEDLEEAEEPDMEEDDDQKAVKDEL
ERp5 inh = inhibitors of ERp5-driven insulin aggregation, primary screen, biochemical, turbidity, absorbance 650 nm, single point | Protein disulfide-isomerase A6 (Homo sapiens), Q15084 | 90 min | inhibition, % at 9.99 µM | actives 0.05% (n = 350,000) | AID 651711, 2012;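 active = mean replicate inhibition above about 25%, with every replicate also reaching it, limit read from the data, passing the limit was not always enough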
CendR NRP1 mod = modulators of CendR peptide binding to NRP-1, primary screen, biochemical, fluorescence polarization, uHTS | Neuropilin-1 (Homo sapiens), O14786 | FAM-RPARPAR peptide binding to NRP-1 | inhibition, % at 25 µM | actives 0.85% (n = 360,000) | AID 602438, 2012;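 active = inhibition or corrected inhibition above about 18%, plus a signal ratio from 0.5 to 1.5, limit read from the data, passing the limit was not always enough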
A number is an active result; i = inactive; ? = inconclusive; nt = not tested or not shown.

SMILES	ALR inh	PglD inh	ARNT TACC3 PPI	PDI turbidity	ERp5 inh	CendR NRP1 mod
CCOc1cc(-c2c(C#N)c(N)nc3c2CCc2ccccc2-3)ccc1O	i	nt	i	i	nt	i
C[C@]12C=CC(=O)N1CCc1c2[nH]c2ccccc12	nt	i	i	nt	i	nt
N/C(=N\OC(=O)c1ccccc1Cl)c1ccccn1	i	i	i	i	i	i
CCCC(=O)NC(NC(=S)Nc1ccc(S(N)(=O)=O)cc1)C(Cl)(Cl)Cl (stereo unspecified)	i	nt	28	i	nt	i
O=S(=O)(Nc1ccc(Br)cc1)c1cccc(NS(=O)(=O)c2cccs2)c1	nt	i	i	i	i	21
CCN1C(=O)[C@@H]2[C@@H](c3ccc(-c4cc(C(C)=O)cs4)cc3)N3CCC[C@@]3(C(=O)OC)[C@@H]2C1=O	nt	i	i	i	i	24
Cc1ccc(S(=O)(=O)NCCc2nnc3ccc(SCC(=O)Nc4nc(C)cs4)nn23)cc1	98.4	nt	i	i	i	i
NC(=O)C1=C[C@H](c2ccc(Br)cc2)C[C@H](OCc2ccc(CO)cc2)O1	nt	i	i	i	i	26
Cn1c(=O)n(C)c2cc(S(=O)(=O)Nc3cc(Cl)ccc3O)ccc21	98	nt	i	i	i	i
Cc1ccc(-c2csc3n[nH]c(=S)n23)cc1	98	i	i	i	nt	i
O=C(Sc1cccc2cccnc12)c1ccc(F)cc1	nt	nt	nt	nt	i	nt
O=C(CCC1N=C2c3ccccc3N=C(SCc3ccccc3Cl)N2C1=O)NCc1ccco1 (stereo unspecified)	99.3	i	i	i	nt	i
CC(C)NC(=O)N(C)C[C@H]1Oc2ccc(NC(=O)Cc3ccccc3)cc2C(=O)N([C@@H](C)CO)C[C@@H]1C	nt	i	i	nt	i	nt
CCCCCc1cc(=O)oc2c(C(CCN(CC)CC)c3ccc(OC)cc3)c(OC)cc(OC)c12 (stereo unspecified)	i	i	i	i	i	i
CSc1ccc(/C=N/n2c(C3CCCCC3)n[nH]c2=S)cc1	i	i	i	i	i	i
C[C@@H]1CN([C@H](C)CO)C(=O)c2cc(C#CCc3ccccc3)cnc2O[C@@H]1CN(C)C(=O)C1CC1	nt	i	i	nt	i	nt
O=C(C[C@H]1CC[C@@H]2[C@H](COC[C@H](O)CN2Cc2ccccc2F)O1)N[C@H]1CCN(Cc2ccccc2)C1	nt	i	i	nt	i	nt
O=C1CSC(c2cccnc2)N1C1CCCCC1 (stereo unspecified)	i	i	i	i	nt	i
COc1ccc(CNS(=O)(=O)c2ccc(C)cc2)cc1	i	i	i	i	i	28
O=C(Cc1ccccn1)N1CC(=O)N2[C@H](C1)[C@H](c1ccc(C#CCC3CCCC3)cc1)[C@@H]2CO	nt	nt	nt	nt	i	nt
C[C@H](CO)N1C[C@H](C)[C@@H](CN(C)Cc2ccc(-c3ccccc3)cc2)Oc2ccc(NC(=O)Cn3cnnn3)cc2CC1=O	nt	i	i	nt	i	nt
CC(=O)Nc1cccc(Oc2nc(C(F)(F)F)nc3ccccc23)c1	i	i	i	i	i	i
O=c1[nH]c2ccc(NC(=S)Nc3ccccc3)cc2[nH]1	90	nt	i	i	i	i
O=C(CNC(=O)c1ccc(Br)o1)Nc1ccc(N2CCCCCC2)cc1	nt	i	i	i	i	i
COc1cc(/C=N/Nc2ccc(S(N)(=O)=O)cc2)cc(OC)c1OC	92.8	nt	i	i	i	i
COc1ccc(N2CCN(C(c3cccs3)C(C)NC(=O)C(=O)N3CCOCC3)CC2)cc1 (stereo unspecified)	?	i	i	i	i	i
Cc1ccc(NS(=O)(=O)c2cccc3nsnc23)cc1C	i	i	i	i	i	i
CC1(c2nnc(-c3ccccc3)o2)CC(c2cccc(Cl)c2)=NO1 (stereo unspecified)	i	i	i	i	i	i
Cn1cc(C(=O)c2ccc(Cl)cc2Cl)cc1C(=O)N/N=C(\N)COc1ccc(Cl)cc1	nt	nt	i	i	i	i
